# This is one part of a sample in which the strongest signals are shown more often than they occur.
# B1: CALR truncated at D342 (Homo sapiens) (protein)
# chain: EPAVYFKEQFLDGDGWTSRWIESKHKSDFGKFVLSSGKFYGDEEKDKGLQTSQDARFYALSASFEPFSNKGQTLVVQFTVKHEQNIDCGGGYVKLFPNSLDQTDMHGDSEYNIMFGPDICGPGTKKVHVIFNYKGKNVLINKDIRCKDDEFTHLYTLIVRPDNTYEVKIDNSQVESGSLEDDWDFLPPKKIKDPDASKPEDWDERAKIDDPTDSKPEDWDKPEHIPDPDAKKPEDWDEEMDGEWEPPVIQNPEYKGEWKPRQIDNPDYKGTWIHPEIDNPEYSPDPSIYAYDNFGVLGLDLWQVKSGTIFDNFLITNDEAYAEEFGNETWGVTKAAEKQMKD
# Columns and labels:
# Assay in all cases: glycan array binding signal (z-score within array); higher = stronger binding
# Settings in all cases: glycan notation: IUPAC condensed, linker removed
# Fuc(a1-2)Gal = target: Fuc(a1-2)Gal
# How it was run: (§1)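 Columns mapping to the same glycan were averaged after glycan names were converted to IUPAC-condensed notation. The data come from 3228 arrays in the Consortium for Functional Glycomics database, limited to those with an available protein sequence. Binding is reported as a within-array Z-score averaged across arrays of one protein sequence and across linkers.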
# [1] = target: Fuc(a1-2)Gal(b1-3)GalNAc(b1-3)Gal(a1-4)Gal(b1-4)Glc
# How it was run: as §1
# [2] = target: Fuc(a1-2)Gal(b1-3)[Fuc(a1-4)]GlcNAc(b1-2)Man(a1-3)[Fuc(a1-2)Gal(b1-3)[Fuc(a1-4)]GlcNAc(b1-2)Man(a1-6)]Man(b1-4)GlcNAc(b1-4)GlcNAc
# How it was run: as §1
# [3] = target: Fuc(a1-2)Gal(b1-4)GlcNAc(b1-2)Man
# How it was run: as §1
# [4] = target: Fuc(a1-2)Gal(b1-4)GlcNAc(b1-2)[Fuc(a1-2)Gal(b1-4)GlcNAc(b1-4)]Man(a1-3)[Fuc(a1-2)Gal(b1-4)GlcNAc(b1-2)Man(a1-6)]Man(b1-4)GlcNAc(b1-4)GlcNAc
# How it was run: as §1
# [5] = target: Fuc(a1-2)Gal(b1-4)[Fuc(a1-3)]GlcNAc(b1-2)Man(a1-6)[Fuc(a1-2)Gal(b1-4)[Fuc(a1-3)]GlcNAc(b1-2)Man(a1-3)]Man(b1-4)GlcNAc(b1-4)[Fuc(a1-6)]GlcNAc
# How it was run: as §1
# [6] = target: Fuc(a1-2)Gal(b1-4)[Fuc(a1-3)]GlcNAc(b1-2)[Fuc(a1-2)Gal(b1-4)[Fuc(a1-3)]GlcNAc(b1-4)]Man(a1-3)[Fuc(a1-2)Gal(b1-4)[Fuc(a1-3)]GlcNAc(b1-2)Man(a1-6)]Man(b1-4)GlcNAc(b1-4)GlcNAc
# How it was run: as §1
# [7] = target: Fuc(a1-2)[Gal(a1-3)]Gal(b1-4)[Fuc(a1-3)]GlcNAc
# How it was run: as §1
# [8] = target: Gal(a1-3)Gal(b1-3)GlcNAc(b1-2)Man(a1-3)[Gal(a1-3)Gal(b1-3)GlcNAc(b1-2)Man(a1-6)]Man(b1-4)GlcNAc(b1-4)GlcNAc
# How it was run: as §1
# [9] = target: Gal(a1-3)Gal(b1-4)[Fuc(a1-3)]GlcNAc(b1-2)Man(a1-3)[Gal(a1-3)Gal(b1-4)[Fuc(a1-3)]GlcNAc(b1-2)Man(a1-6)]Man(b1-4)GlcNAc(b1-4)GlcNAc
# How it was run: as §1
# [10] = target: Gal(a1-4)Gal(b1-4)GlcNAc(b1-2)Man(a1-3)[Gal(a1-4)Gal(b1-4)GlcNAc(b1-2)Man(a1-6)]Man(b1-4)GlcNAc(b1-4)GlcNAc
# How it was run: as §1
# Gal(a1-4)GlcNAc = target: Gal(a1-4)GlcNAc
# How it was run: as §1
# [11] = target: Gal(b1-3)GlcNAc(b1-2)Man(a1-3)[Gal(b1-3)GlcNAc(b1-2)Man(a1-6)]Man(b1-4)GlcNAc(b1-4)GlcNAc
# How it was run: as §1
# [12] = target: Gal(b1-3)GlcNAc(b1-2)Man(a1-3)[GlcNAc(b1-4)][Gal(b1-3)GlcNAc(b1-2)Man(a1-6)]Man(b1-4)GlcNAc(b1-4)GlcNAc
# How it was run: as §1
# [13] = target: Gal(b1-3)GlcNAc(b1-2)[Gal(b1-3)GlcNAc(b1-6)]Man(a1-6)[Gal(b1-3)GlcNAc(b1-2)Man(a1-3)]Man(b1-4)GlcNAc(b1-4)GlcNAc
# How it was run: as §1
# [14] = target: Gal(b1-3)GlcNAc(b1-3)Gal(b1-4)Glc
# How it was run: as §1
# [15] = target: Gal(b1-3)GlcNAc(b1-3)GalNAc
# How it was run: as §1
# [16] = target: Gal(b1-3)[Fuc(a1-4)]GlcNAc(b1-2)Man(a1-3)[Gal(b1-3)[Fuc(a1-4)]GlcNAc(b1-2)Man(a1-6)]Man(b1-4)GlcNAc(b1-4)[Fuc(a1-6)]GlcNAc
# How it was run: as §1
# [17] = target: Gal(b1-3)[Fuc(a1-4)]GlcNAc(b1-3)Gal(b1-4)[Fuc(a1-3)]GlcNAc
# How it was run: as §1
# [18] = target: Gal(b1-3)[Fuc(a1-4)]GlcNAc(b1-6)GalNAc
# How it was run: as §1
# [19] = target: Gal(b1-3)[Neu5Ac(a2-6)]GalNAc
# How it was run: as §1
# [20] = target: Gal(b1-3)[Neu5Ac(b2-6)]GalNAc
# How it was run: as §1
# Gal(b1-4)Glc = target: Gal(b1-4)Glc
# How it was run: as §1
# [21] = target: Gal(b1-4)GlcNAc(b1-3)Gal(b1-3)GlcNAc
# How it was run: as §1
# Gal(b1-6)Gal = target: Gal(b1-6)Gal
# How it was run: as §1
# Gal3S6S(b1-4)GlcNAc = target: Gal3S6S(b1-4)GlcNAc
# How it was run: as §1
# Gal6S(b1-4)GlcNAc = target: Gal6S(b1-4)GlcNAc
# How it was run: as §1
# [22] = target: GalNAc(b1-3)Gal(a1-6)Gal(b1-4)Glc
# How it was run: as §1
# GalNAc3S(b1-4)GlcNAc = target: GalNAc3S(b1-4)GlcNAc
# How it was run: as §1
# Glc(a1-4)Glc = target: Glc(a1-4)Glc
# How it was run: as §1
# GlcA(b1-6)Gal = target: GlcA(b1-6)Gal
# How it was run: as §1
# [23] = target: GlcNAc(a1-3)Gal(b1-4)GlcNAc
# How it was run: as §1
# [24] = target: GlcNAc(a1-4)Gal(b1-4)GlcNAc(b1-3)Gal(b1-4)[Fuc(a1-3)]GlcNAc(b1-3)Gal(b1-4)[Fuc(a1-3)]GlcNAc
# How it was run: as §1
# [25] = target: GlcNAc(b1-2)Gal(b1-3)GalNAc
# How it was run: as §1
# [26] = target: GlcNAc(b1-2)[GlcNAc(b1-6)]Man(a1-6)[GlcNAc(b1-2)Man(a1-3)][GlcNAc(b1-4)]Man(b1-4)GlcNAc(b1-4)GlcNAc
# How it was run: as §1
# [27] = target: Man(a1-2)Man(a1-2)Man(a1-3)Man
# How it was run: as §1
# [28] = target: Man(a1-2)Man(a1-6)[Man(a1-3)]Man(a1-6)[Man(a1-2)Man(a1-2)Man(a1-3)]Man
# How it was run: as §1
# [29] = target: Man(a1-3)[Man(a1-6)]Man(a1-6)[Man(a1-3)]Man
# How it was run: as §1
# Man(a1-6)Man = target: Man(a1-6)Man
# How it was run: as §1
# [30] = target: Neu5Ac(a2-6)Gal(b1-4)GlcNAc(b1-2)Man(a1-3)[GlcNAc(b1-2)Man(a1-6)]Man(b1-4)GlcNAc(b1-4)GlcNAc
# How it was run: as §1
# [31] = target: Neu5Ac(a2-6)Gal(b1-4)GlcNAc(b1-2)Man(a1-6)[Gal(b1-4)GlcNAc(b1-2)Man(a1-3)]Man(b1-4)GlcNAc(b1-4)GlcNAc
# How it was run: as §1
# [32] = target: Neu5Ac(a2-6)Gal(b1-4)GlcNAc(b1-2)Man(a1-6)[GlcNAc(b1-2)Man(a1-3)]Man(b1-4)GlcNAc(b1-4)GlcNAc
# How it was run: as §1
# [33] = target: Neu5Ac(a2-6)Gal(b1-4)GlcNAc(b1-3)Gal(b1-4)[Fuc(a1-3)]GlcNAc(b1-3)Gal(b1-4)[Fuc(a1-3)]GlcNAc
# How it was run: as §1
# Neu5Ac(a2-6)GalNAc = target: Neu5Ac(a2-6)GalNAc
# How it was run: as §1
# [34] = target: Neu5Ac(a2-6)GlcNAc(b1-4)GlcNAc(b1-4)GlcNAc
# How it was run: as §1
# [35] = target: Neu5Ac(a2-8)Neu5Ac(a2-8)Neu5Ac(a2-3)[GalNAc(b1-4)]Gal(b1-4)Glc
# How it was run: as §1
binder,measurement,setting,value
B1,glycan array binding signal (z-score),Fuc(a1-2)Gal,-0.171
same,glycan array binding signal (z-score),[1],-0.373
same,glycan array binding signal (z-score),[2],3.18
same,glycan array binding signal (z-score),[3],-1.98
same,glycan array binding signal (z-score),[4],2.76
same,glycan array binding signal (z-score),[5],1.04
same,glycan array binding signal (z-score),[6],2.8
same,glycan array binding signal (z-score),[7],-0.484
same,glycan array binding signal (z-score),[8],0.21
same,glycan array binding signal (z-score),[9],2.73
same,glycan array binding signal (z-score),[10],0.225
same,glycan array binding signal (z-score),Gal(a1-4)GlcNAc,4.99
same,glycan array binding signal (z-score),[11],-0.863
same,glycan array binding signal (z-score),[12],-0.281
same,glycan array binding signal (z-score),[13],3.33
same,glycan array binding signal (z-score),[14],-0.183
same,glycan array binding signal (z-score),[15],-0.05
same,glycan array binding signal (z-score),[16],1.24
same,glycan array binding signal (z-score),[17],4.2
same,glycan array binding signal (z-score),[18],0.999
same,glycan array binding signal (z-score),[19],-0.241
same,glycan array binding signal (z-score),[20],0.075
same,glycan array binding signal (z-score),Gal(b1-4)Glc,-0.137
same,glycan array binding signal (z-score),[21],0.662
same,glycan array binding signal (z-score),Gal(b1-6)Gal,0.132
same,glycan array binding signal (z-score),Gal3S6S(b1-4)GlcNAc,0.029
same,glycan array binding signal (z-score),Gal6S(b1-4)GlcNAc,-1.33
same,glycan array binding signal (z-score),[22],-0.627
same,glycan array binding signal (z-score),GalNAc3S(b1-4)GlcNAc,1.07
same,glycan array binding signal (z-score),Glc(a1-4)Glc,-0.124
same,glycan array binding signal (z-score),GlcA(b1-6)Gal,1.96
same,glycan array binding signal (z-score),[23],-0.73
same,glycan array binding signal (z-score),[24],2.68
same,glycan array binding signal (z-score),[25],-0.975
same,glycan array binding signal (z-score),[26],-0.104
same,glycan array binding signal (z-score),[27],-0.176
same,glycan array binding signal (z-score),[28],3.6
same,glycan array binding signal (z-score),[29],-0.102
same,glycan array binding signal (z-score),Man(a1-6)Man,0.051
same,glycan array binding signal (z-score),[30],-0.321
same,glycan array binding signal (z-score),[31],3.22
same,glycan array binding signal (z-score),[32],-1.48
same,glycan array binding signal (z-score),[33],0.139
same,glycan array binding signal (z-score),Neu5Ac(a2-6)GalNAc,-0.893
same,glycan array binding signal (z-score),[34],0.867
same,glycan array binding signal (z-score),[35],-0.341

# Reference: the supplement of paper PMC8728848
